# Laboratory results as given in PubChem BioAssay (NCATS).
# Results filed as inconclusive are left out. Calls of active or inactive are those of the source. Unless noted, calls follow the shape of the dose curve; as a rule, active = well fitted curve in either direction with a large enough effect (not every such curve was filed as active); inconclusive = small, poorly fitted or top-dose-only effect, or another doubt; inactive = flat fitted curve, though single readings scatter.
# What was measured:
# [1] = AP1 Signaling Pathway (AID 357); settings: ME-180 AP-1-bla reporter, EGF-induced, beta-lactamase ratio, 5 h; at 7.69 µM (top of the series) unless noted;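 also: ME-180 reporter cells stimulated with EGF at its EC50 level; % is scaled to controls: 0 for no effect and ±100 for the full control effect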
# Outline: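 A ratiometric CCF4 readout (405 nm excitation; 460 and 530 nm emission) quantified AP-1-driven beta-lactamase in ME-180 cells after 5 h with compound and EC50 EGF; AC50 values were derived for activators and inhibitors.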
# [2] = NFAT Signaling Pathway (AID 444); settings: Jurkat NFAT-bla M1, carbachol, beta-lactamase ratio, 5 h; at 7.69 µM (top of the series) unless noted;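 also: carbachol stimulus at about its EC50 of 1 µM final; % is scaled to controls: 0 for no effect and ±100 for the full control effect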
# Outline: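 Jurkat cells carrying an NFAT-driven β-lactamase reporter and co-transfected muscarinic M1 receptor were treated with compound plus carbachol (1 uM final, an EC50 level) for 5 h at 37 °C. CCF4 loading followed for 1 h at RT; 460/530 nm ratio gave %activity.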
# [3] = Stat Signaling Pathway (AID 446); settings: ME-180 SIE beta-lactamase reporter, IL-6 stimulated, 5 h; at 7.69 µM (top of the series) unless noted;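 also: ME-180 cervical cancer cells given 40 pM IL-6 alongside compound; SIE-controlled beta-lactamase reporter measured as 460/530 nm FRET emission ratio; % is scaled to controls: 0 for no effect and ±100 for the full control effect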
# Outline: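 Reporter line: ME-180 cervical carcinoma, SIE-beta-lactamase. Treatment: compound with 40 pM IL-6, 5 hrs, 37 C, in low-serum OPTI-MEM with 10 mM HEPES pH 7.3. Detection: 460/530 nm fluorescence.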
# [4] = molecular target: Glucocorticoid receptor (Homo sapiens) (UniProt P04150); assay: GR-EFC Redistribution (AID 451; calls by dose curve; also: potency is read from the fitted curve at half-maximal effect); settings: CHO-K1 GR-EFC translocation, beta-gal luminescence, 2 h
# Sequence of Glucocorticoid receptor (Homo sapiens) (P04150 whole entry, looked up, the tested form may be a part): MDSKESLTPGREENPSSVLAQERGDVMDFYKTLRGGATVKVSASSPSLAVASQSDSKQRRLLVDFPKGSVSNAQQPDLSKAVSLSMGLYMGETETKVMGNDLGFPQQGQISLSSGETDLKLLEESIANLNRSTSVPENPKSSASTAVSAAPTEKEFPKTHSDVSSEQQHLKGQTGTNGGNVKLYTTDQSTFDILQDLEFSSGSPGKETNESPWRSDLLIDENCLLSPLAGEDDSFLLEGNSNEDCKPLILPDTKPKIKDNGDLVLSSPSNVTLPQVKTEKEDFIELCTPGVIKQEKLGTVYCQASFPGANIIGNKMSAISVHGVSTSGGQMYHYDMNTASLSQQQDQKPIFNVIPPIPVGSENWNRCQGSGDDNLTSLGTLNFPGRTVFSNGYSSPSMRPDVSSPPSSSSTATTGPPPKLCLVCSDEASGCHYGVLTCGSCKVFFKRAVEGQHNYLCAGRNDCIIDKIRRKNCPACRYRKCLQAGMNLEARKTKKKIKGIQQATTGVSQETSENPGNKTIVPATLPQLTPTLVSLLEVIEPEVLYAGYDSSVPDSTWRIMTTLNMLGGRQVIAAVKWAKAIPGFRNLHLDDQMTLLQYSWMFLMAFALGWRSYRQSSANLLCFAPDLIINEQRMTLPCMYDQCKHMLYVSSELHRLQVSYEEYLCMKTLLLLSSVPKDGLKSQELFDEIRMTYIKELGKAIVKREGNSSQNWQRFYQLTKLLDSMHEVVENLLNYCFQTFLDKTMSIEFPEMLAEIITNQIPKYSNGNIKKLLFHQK
# Outline: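 CHO-K1 cells stably expressing nuclear-localized β-gal enzyme acceptor and GR fused C-terminally to the enzyme donor fragment; ligand-driven nuclear translocation restores β-gal by complementation. Compounds titrated up to 46 uM final, 2 h at 37 °C; luminescence read.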
# [5] = molecular target: Mitogen-activated protein kinase 10 (Mus musculus) (UniProt Q61831); assay: JNK3 AlphaScreen Assay (AID 530);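 also: kinase came from lysate of stimulated human HepG2 cells; signal reports phosphorylation of biotinylated GST-cJun 1-79 at Ser73 with 10 µM ATP; % is scaled to controls: 0 for no effect and ±100 for the full control effect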
# Outline: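 Inhibitors reduce antibody binding to phosphorylated biotin-cJun, lowering AlphaScreen luminescence. Lysates from HepG2 cells pre-activated by IL-1beta plus TNF-alpha supplied JNK3; compounds were titrated.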
# [6] = molecular target: 3',5'-cyclic-AMP phosphodiesterase 4B (Homo sapiens) (UniProt Q07343); assay: qHTS Assay for Inhibitors of PDE-IV (AID 607; active = well fitted activation curve with a large enough effect in the main read-out, with a control signal flat, not every such curve was filed as active; also: % of control where 0% means no effect)
# Sequence of 3',5'-cyclic-AMP phosphodiesterase 4B (Homo sapiens) (Q07343 whole entry, looked up): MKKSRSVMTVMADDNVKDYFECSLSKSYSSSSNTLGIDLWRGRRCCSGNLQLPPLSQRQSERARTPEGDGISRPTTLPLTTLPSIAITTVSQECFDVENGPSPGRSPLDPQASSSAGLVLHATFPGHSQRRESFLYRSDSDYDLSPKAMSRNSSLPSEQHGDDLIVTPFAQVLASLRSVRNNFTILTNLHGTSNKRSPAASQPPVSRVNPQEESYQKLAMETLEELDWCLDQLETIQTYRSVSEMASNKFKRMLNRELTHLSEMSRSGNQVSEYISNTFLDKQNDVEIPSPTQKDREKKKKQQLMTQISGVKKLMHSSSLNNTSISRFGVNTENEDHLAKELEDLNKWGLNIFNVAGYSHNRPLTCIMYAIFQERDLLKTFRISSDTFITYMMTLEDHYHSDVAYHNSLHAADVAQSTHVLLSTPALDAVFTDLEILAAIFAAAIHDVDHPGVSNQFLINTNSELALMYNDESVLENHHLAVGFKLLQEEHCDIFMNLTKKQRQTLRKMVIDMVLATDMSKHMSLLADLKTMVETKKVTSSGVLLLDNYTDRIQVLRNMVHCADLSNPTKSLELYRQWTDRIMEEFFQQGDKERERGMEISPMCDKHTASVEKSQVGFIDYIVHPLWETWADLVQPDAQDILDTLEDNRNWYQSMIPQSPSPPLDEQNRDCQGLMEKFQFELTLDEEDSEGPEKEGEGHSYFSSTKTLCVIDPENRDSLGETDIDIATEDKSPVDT
# Outline: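 Cell-based read-out of cAMP via a modified cyclic nucleotide-gated channel and membrane potential dye (535/590 nm) in HEK293 cells expressing PDE4 endogenously. Compounds tested up to 22.9 uM final; 100 uM RO 20-1724 reference.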
# [7] = qHTS Assay for Lipid Storage Modulators (AID 1519; calls by dose curve); settings: Drosophila S3 cells, BODIPY lipid droplet/cell ratio, laser cytometry, cells loaded with oleic acid; for activity change, negative = inhibition: at 57.5 µM (top of the series)
# Outline: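 Cells seeded at 5,000 per well were treated with compounds over a concentration series and loaded with oleic acid (400 uM, as added). Lipid droplet fluorescence (488 nm excitation, 500-530 nm channel) was read by laser-scanning cytometry and normalized to 20 uM Triacsin C.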
# [8] = Primary qHTS for small molecule stabilizers of the endoplasmic reticulum resident proteome: Secreted ER Calcium Modulated Protein (SERCaMP) assay (AID 1508630; active = well fitted curve in the direction sought with a large enough effect; an effect the other way counts as inactive or inconclusive; also: % is scaled to controls: 0 for no effect and ±100 for the full control effect)
# Outline: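 GLuc-SERCaMP-expressing SH-SY5Y cells, pretreated 16 h with compound, are challenged with thapsigargin to empty ER calcium stores; after 4 h, coelenterazine is added directly to the medium and luminescence is imaged.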
# [9] = molecular target: Cytochrome P450 1A2 (Homo sapiens) (UniProt P05177); assay: p450-cyp1a2 (AID 410; calls by dose curve; also: potency is read from the fitted curve at half-maximal effect;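 as to activity change, negative = inhibition: -100% = full effect of reference inhibitor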)
# Sequence of Cytochrome P450 1A2 (Homo sapiens) (P05177 whole entry, looked up): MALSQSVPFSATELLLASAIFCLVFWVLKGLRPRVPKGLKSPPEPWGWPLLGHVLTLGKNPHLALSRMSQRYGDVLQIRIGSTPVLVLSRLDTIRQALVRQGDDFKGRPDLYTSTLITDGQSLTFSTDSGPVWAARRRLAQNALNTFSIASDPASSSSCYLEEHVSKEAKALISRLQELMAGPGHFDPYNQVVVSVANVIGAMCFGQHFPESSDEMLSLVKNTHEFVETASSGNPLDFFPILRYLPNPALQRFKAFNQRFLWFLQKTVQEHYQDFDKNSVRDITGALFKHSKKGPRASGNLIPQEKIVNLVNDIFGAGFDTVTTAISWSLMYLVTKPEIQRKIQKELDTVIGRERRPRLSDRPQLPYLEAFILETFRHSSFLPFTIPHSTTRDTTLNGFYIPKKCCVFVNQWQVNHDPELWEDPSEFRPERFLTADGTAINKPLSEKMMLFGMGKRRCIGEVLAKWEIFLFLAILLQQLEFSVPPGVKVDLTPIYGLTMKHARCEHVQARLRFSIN
# Outline: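 20nM CYP1A2 with 100uM Luciferin-ME (at Km) in 100mM KPO4; compound preincubated 10 min, NADPH regeneration added, 60 min at room temperature. Luciferin quantified by luminescence after detection reagent; normalized to 57 uM furafylline.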
# [10] = molecular target: Glucocorticoid receptor (Homo sapiens) (UniProt P04150); assay: GR-GFP Redistribution (AID 450;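 active = compounds whose dose series gives a full or clear partial fitted curve of increased nuclear translocation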; also: potency is read from the fitted curve at half-maximal effect); settings: U2OS GR-GFP nuclear translocation, laser cytometry, 2 h
# [11] = molecular target: Cytochrome P450 3A4 (Homo sapiens) (UniProt P08684); assay: qHTS Assay for Activators of Cytochrome P450 3A4 (AID 885; active = well fitted curve in the direction sought with a large enough effect; an effect the other way counts as inactive or inconclusive; also: nearly all actives have a fitted effect of over 65% in size)
# Sequence of Cytochrome P450 3A4 (Homo sapiens) (P08684 whole entry, looked up): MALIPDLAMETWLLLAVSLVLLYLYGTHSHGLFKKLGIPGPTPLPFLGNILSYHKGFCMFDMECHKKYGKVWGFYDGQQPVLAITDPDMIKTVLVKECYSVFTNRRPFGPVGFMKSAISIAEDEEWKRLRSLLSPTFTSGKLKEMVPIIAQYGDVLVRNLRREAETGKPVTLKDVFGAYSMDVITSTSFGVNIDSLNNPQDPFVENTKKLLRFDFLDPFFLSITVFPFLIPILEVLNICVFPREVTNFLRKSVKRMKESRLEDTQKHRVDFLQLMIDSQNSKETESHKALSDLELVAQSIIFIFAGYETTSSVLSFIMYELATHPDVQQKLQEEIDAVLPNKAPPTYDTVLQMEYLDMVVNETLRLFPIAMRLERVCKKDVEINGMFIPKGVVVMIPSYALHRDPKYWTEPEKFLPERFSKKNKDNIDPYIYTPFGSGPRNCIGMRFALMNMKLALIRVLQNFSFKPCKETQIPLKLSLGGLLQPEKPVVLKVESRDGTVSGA
# Outline: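 Signal was normalized against complete inhibition by 57 uM ketoconazole. The reaction used 20nM CYP3A4 with 25uM Luciferin-PPXE, 10-min compound preincubation and a 60-min NADPH-supported step at RT.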
# [12] = Confirmation and Secondary Assay for Modulators of Hemoglobin Beta Chain Splicing at IVS2 654 locus (AID 910; active = well fitted curve in the direction sought with a large enough effect; an effect the other way counts as inactive or inconclusive;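 also: per-well total GFP intensity by laser scanning cytometry after 2-day treatment; % of control where 0% means no effect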)
# Outline: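 HeLa cells stably carrying EGFP interrupted by mutant beta-globin IVS2-654 intron (CMV-driven) were treated with compound for 2 days at 37C; corrected splicing was scored as total peak GFP intensity per well (488 nm excitation, 500-520 nm emission).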
# [13] = Confirmation and Secondary Assay for Modulators of Hemoglobin Beta Chain Splicing at IVS2 705 locus (AID 930; active = well fitted curve in the direction sought with a large enough effect; an effect the other way counts as inactive or inconclusive;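 also: HeLa cells stably expressing the EGFP-705 splicing reporter; GFP fluorescence per well restored by corrected splicing of the IVS2-705 intron in EGFP; % of control where 0% means no effect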)
# Outline: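 Splice-correction reporter: EGFP cDNA split by beta-globin intron 2 bearing the 705 mutation, stably in HeLa. Compound incubation 2 days, 37C; fluorescent objects 5-250 µm summed per well.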
# [14] = molecular target: Lysosomal acid glucosylceramidase (Homo sapiens) (UniProt P04062); assay: Glucocerebrosidase-p2 (AID 348; in the data active = potency below about 10 µM; also: potency is read from the fitted curve at half-maximal effect); settings: purified GBA, blue fluorogenic substrate, 40 min
# Sequence of Lysosomal acid glucosylceramidase (Homo sapiens) (P04062 whole entry, looked up): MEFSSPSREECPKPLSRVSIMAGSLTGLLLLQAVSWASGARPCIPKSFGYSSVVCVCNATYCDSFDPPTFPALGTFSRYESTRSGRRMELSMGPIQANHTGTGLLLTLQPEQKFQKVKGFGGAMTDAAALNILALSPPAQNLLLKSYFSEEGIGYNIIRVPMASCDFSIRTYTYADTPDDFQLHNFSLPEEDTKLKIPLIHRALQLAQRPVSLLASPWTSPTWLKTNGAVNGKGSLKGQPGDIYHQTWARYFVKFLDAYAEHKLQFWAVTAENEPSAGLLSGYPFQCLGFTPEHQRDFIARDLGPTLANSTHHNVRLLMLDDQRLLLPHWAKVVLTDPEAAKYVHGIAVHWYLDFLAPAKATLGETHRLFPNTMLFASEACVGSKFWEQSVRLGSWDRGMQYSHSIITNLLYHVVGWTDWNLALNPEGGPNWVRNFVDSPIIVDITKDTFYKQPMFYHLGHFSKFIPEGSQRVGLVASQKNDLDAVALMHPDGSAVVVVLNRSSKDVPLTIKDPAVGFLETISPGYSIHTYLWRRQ
# Outline: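 Compounds titrated from 0.6 nM upwards against 0.2 nM enzyme in pH 5.9 citric acid/KH2PO4, taurocholate, tween-20; blue fluorogenic substrate 80 uM, 40 min room temperature, stopped and read Ex 365/Em 440 for AC50.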
# [15] = molecular target: Ubiquitin carboxyl-terminal hydrolase 1 (Homo sapiens) (UniProt O94782); assay: Inhibitors of USP1/UAF1: Pilot qHTS (AID 504865; active = well fitted curve in the direction sought with a large enough effect; an effect the other way counts as inactive or inconclusive;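 also: rhodamine fluorescence freed from ubiquitin-rhodamine substrate followed over time; top concentration of the series differs between compounds; % is scaled to controls: 0 for no effect and ±100 for the full control effect; nearly all actives have a fitted effect of over 35% in size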)
# Sequence of Ubiquitin carboxyl-terminal hydrolase 1 (Homo sapiens) (O94782 whole entry, looked up): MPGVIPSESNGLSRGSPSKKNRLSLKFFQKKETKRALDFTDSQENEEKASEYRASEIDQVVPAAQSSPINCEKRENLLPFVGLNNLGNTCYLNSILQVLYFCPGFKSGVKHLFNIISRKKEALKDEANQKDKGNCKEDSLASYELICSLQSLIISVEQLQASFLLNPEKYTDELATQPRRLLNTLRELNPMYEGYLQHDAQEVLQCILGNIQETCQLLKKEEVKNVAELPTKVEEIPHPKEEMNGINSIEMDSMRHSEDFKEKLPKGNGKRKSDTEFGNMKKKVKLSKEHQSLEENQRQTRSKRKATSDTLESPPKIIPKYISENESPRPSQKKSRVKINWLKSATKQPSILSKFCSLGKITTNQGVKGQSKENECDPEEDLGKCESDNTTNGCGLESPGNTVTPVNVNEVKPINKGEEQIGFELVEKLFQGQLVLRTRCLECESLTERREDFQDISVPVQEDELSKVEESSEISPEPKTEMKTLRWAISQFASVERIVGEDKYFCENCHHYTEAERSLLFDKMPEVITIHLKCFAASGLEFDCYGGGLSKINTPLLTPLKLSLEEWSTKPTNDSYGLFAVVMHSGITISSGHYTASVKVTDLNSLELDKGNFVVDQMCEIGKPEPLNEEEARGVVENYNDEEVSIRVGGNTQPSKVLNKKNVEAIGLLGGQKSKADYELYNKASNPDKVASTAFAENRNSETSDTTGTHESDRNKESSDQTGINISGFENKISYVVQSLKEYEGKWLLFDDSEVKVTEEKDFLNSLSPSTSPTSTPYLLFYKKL
# Outline: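 USP1/UAF1 complex (1nM) preincubated with compound 15 min at room temperature, then Ub-Rho substrate (150nM final) added. Fluorescence read kinetically at 480/540 nm, 6 reads every 60 seconds. Buffer: 50mM HEPES pH 7.8, 0.5mM EDTA, 0.1 mg/ml BSA, 1mM TCEP, 0.01% Tween-20.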
# [16] = measured here: cell count channel max response
# [17] = measured here: lipid channel max response
SMILES,"activity change, negative = inhibition [1]","activity change, negative = inhibition [2]","activity, negative = inhibition [3]",Potency [4],Potency [5],Potency [6],"activity change, negative = inhibition [7]","max response [7, 16]","max response [7, 17]",outcome [8],Potency [9],Potency [10],Potency [11],Potency [12],outcome [13],Potency [14],Potency [15]
Cc1noc(C)c1C(=O)N1CCC2(CCCN(C(=O)Nc3ccccc3)C2)CC1,-21% (inactive),0.607% (inactive),-8.55% (inactive),> 46 µM (inactive),inactive,inactive,2.45% (inactive),20.4%,27.5%,inactive,–,–,–,–,–,–,–
Cc1ccccc1-c1nc(NCc2cccnc2)c2ccccc2n1,-6.01% (inactive),-1.21% (inactive),3.29% (inactive),> 46 µM (inactive),inactive,–,1.87% (inactive),-7.11%,-4.19%,inactive,0.501 µM (active),> 46 µM (inactive),inactive,inactive,inactive,–,–
N#Cc1cccc(NC(=O)N2CC[C@@]3(CCCN(C(=O)c4ccco4)C3)C2)c1,-2.67% (inactive),3.83% (inactive),-1.84% (inactive),> 46 µM (inactive),inactive,inactive,6.04% (inactive),4.12%,14%,inactive,inactive,–,inactive,–,–,–,–
Cc1noc(C)c1-c1ccc2ncnc(NC3CC3)c2c1,–,–,–,> 46 µM (inactive),inactive,inactive,-8.16% (inactive),-21.4%,-28.4%,inactive,–,> 46 µM (inactive),–,inactive,inactive,> 11.4 µM (inactive),inactive
O=C(c1cccc(F)c1)N1CCC2(CC1)CCN(c1ccncc1)CC2,–,–,24% (inactive),> 46 µM (inactive),inactive,–,-0.521% (inactive),-17.2%,-16.4%,inactive,–,–,–,–,–,> 11.4 µM (inactive),–
CN(C)c1ccc(-c2nc(N(C)C)c3ccccc3n2)cc1,3.53% (inactive),-21.8% (inactive),–,> 46 µM (inactive),inactive,inactive,-3.41% (inactive),2.51%,-1.1%,inactive,0.251 µM (active),> 46 µM (inactive),inactive,inactive,inactive,–,inactive
COc1ccc(CNc2nc(-c3ccoc3)nc3ccccc23)c(OC)c1,-10.8% (inactive),-8.73% (inactive),6.96% (inactive),> 46 µM (inactive),inactive,inactive,11% (inactive),-6.93%,2.43%,inactive,–,> 46 µM (inactive),–,inactive,inactive,–,–
Cn1cccc1C(=O)N1CCC2(CCCN(Cc3ccncc3)C2)CC1,-7.26% (inactive),–,7.75% (inactive),> 46 µM (inactive),inactive,inactive,7.27% (inactive),1.45%,14.6%,inactive,15.8 µM (active),–,inactive,–,–,–,–
CS(=O)(=O)Nc1cccc(-c2nc(NCCN3CCOCC3)c3ccccc3n2)c1,-21.3% (inactive),–,-7.39% (inactive),> 46 µM (inactive),inactive,inactive,9.69% (inactive),-5.53%,2.51%,inactive,25.1 µM (active),> 46 µM (inactive),inactive,inactive,inactive,–,–
CC(=O)NCCNc1ncncc1-c1ccccc1C(F)(F)F,1.26% (inactive),–,6.6% (inactive),> 46 µM (inactive),inactive,inactive,-1.77% (inactive),-7.27%,-8.94%,inactive,inactive,> 46 µM (inactive),–,inactive,inactive,–,inactive
Cc1cnc(CNc2cc(-c3ccoc3)ncn2)cn1,-2.94% (inactive),1.34% (inactive),-9.44% (inactive),> 46 µM (inactive),inactive,inactive,3.62% (inactive),9.95%,14.7%,inactive,25.1 µM (active),> 46 µM (inactive),–,inactive,inactive,–,–
COc1ccc(NC(=O)N2CC3(CCN(C(=O)c4csnn4)CC3)C2)cc1,20.6% (inactive),16.7% (inactive),-2.12% (inactive),> 46 µM (inactive),inactive,inactive,6.22% (inactive),7.84%,18.1%,inactive,inactive,–,–,–,–,–,–
c1nc(NCCN2CCOCC2)c2cc(-c3ccc4c(c3)OCO4)ccc2n1,-13.5% (inactive),1.02% (inactive),-4.03% (inactive),> 46 µM (inactive),inactive,inactive,10.6% (inactive),2.73%,12.8%,inactive,2.51 µM (active),> 46 µM (inactive),inactive,inactive,inactive,–,inactive
CN(C)C(=O)c1ccc(-c2cncnc2NCc2cccs2)cc1,8.21% (inactive),6.04% (inactive),17.8% (inactive),> 46 µM (inactive),inactive,inactive,6.52% (inactive),22.2%,27.8%,inactive,20 µM (active),> 46 µM (inactive),inactive,inactive,inactive,–,–
